Assay results published in PubChem BioAssay (NCI).
This is part of a sample that, as a whole, favours compounds with a hit. Of some 83,000 tested, about 20% had one in any assay.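 Testing used 96-well plates and a 48-hour single-concentration exposure. Example: -40 means 40% of the starting cells died.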 A number with no mark means an inactive call. Calls of active or inactive are those of the source. Rule for the calls: active = growth percent below 10; inactive = the rest.

Tested on: SN12C renal
Assay: NCI-60 one-dose screen, 48 h (100 = growth as untreated, 0 = no growth, -100 = all killed)
Details: 10 µM unless noted

Q: How did the growth turn out when `COc1ccccc1/C=C/C1=C(C)CCC(c2ccccc2OC)C1C` (stereo not given) was run?
A: Its growth is 28%.

Q: For `COc1cc(OCc2cccc(-c3ccc4c(c3)OCCO4)c2C)cc(OC)c1C=O`, which growth is on record?
A: The growth was 68.2%.

Q: With `COc1ccccc1-c1nc2ccc3[nH]ncc3c2c2c1CCCC2` as the molecule, how does the growth read?
A: Its growth is 80.5%.

Q: How did the growth turn out when `CC(=O)OCCOc1cc(Cl)c(Cl)cc1Cl` was run?
A: The growth was 102%.

Q: Which growth does the source give for `CC1(C)CC(=O)C2=C(C1)OC(C(=O)c1ccccc1)C2c1cccc(Oc2ccccc2)c1` (stereo not given) here?
A: Its growth is 38.7%.

Q: How did the growth turn out when `CC1OC(C(=O)N2CCN(CCO)CC2)CC1COC1CCCCC1` (stereo not given) was run?
A: The growth was 92.1% [50 µM].

Q: How did the growth turn out when `COc1ccccc1NC(=O)n1c(=O)cc(C)c2ccc(O)cc21` was run?
A: Its growth is 101%.

Q: Which growth does the source give for `COc1ccc2c(c1)C(c1c[nH]c3ccccc13)(c1c[nH]c3ccccc13)CCO2` here?
A: The growth was 50.6%.

Q: `CC(C)(C)n1cc(-c2ccnc(NCCNS(=O)(=O)c3cccc4ccccc34)c2)c(-c2cccc(O)c2)n1` was tested. Which growth did it give?
A: The growth was 72.5%.

Q: Which growth does the source give for `COc1cc(C2=Nc3c(N)nc(N)nc3NC(c3cccc(Nc4ccnc5cc(C(F)(F)F)ccc45)c3)C2)cc(OC)c1OC` (stereo not given) here?
A: Its growth is 73%.

Q: For `Nc1nc(=O)n([C@H]2CC=C(CO)O2)cc1F`, which growth is on record?
A: Its growth is 96.8%.

Q: With `CS(=O)(=O)c1ccc(/C(=N/NC(N)=S)c2ccc(F)cc2)cc1` as the molecule, how does the growth read?
A: The growth was 96.5%.

Q: With `O=c1n(C2OC(CO)C(O)C2O)ccc2nccn12` (stereo not given) as the molecule, how does the growth read?
A: Its growth is 107%.

Q: For `Cc1c(N2CCCCC2)[nH]c2ccccc12`, which growth is on record?
A: Its growth is 98.4%.

Q: `O=C1CCc2c(sc3[nH]c(=S)n(-c4cc(C(F)(F)F)cc(C(F)(F)F)c4)c(=O)c23)C1` was tested. Which growth did it give?
A: Its growth is 8.54% (active).
